Experimental findings from PubChem BioAssay (EPA / NIEHS) are described below.

The target in experiment [1] is Retinoic acid receptor RXR-alpha (Homo sapiens) (UniProt P19793). Description: OT_NURR1_NURR1RXRa_0480: Odyssey Thera (OT) 8-hour HEK293T Protein Complementation Assay for Nurr1/retinoid X receptor (RXR) (AID 2283385). An outline of the steps: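 Compounds are applied to HEK293T cells carrying Nurr1 and RXRα linked to reporter fragments. After 8 h, fluorescence intensity reports heterodimer formation, with DMSO as baseline.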

Experiment [2] shares this target. Description: OT_NURR1_NURR1RXRa_1440: Odyssey Thera (OT) 24-hour HEK293T Protein Complementation Assay for Nurr1/retinoid X receptor (RXR) (AID 2283386). An outline of the steps: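 Measured as fluorescence from a reconstituted split reporter, this 24 h HEK293T complementation assay scores compound-induced gain of Nurr1/RXRα association relative to DMSO.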
Experiment [3] deals with Peroxisome proliferator-activated receptor gamma (Homo sapiens) (UniProt P37231). In words: OT_PPARg_PPARgSRC1_0480: Odyssey Thera (OT) 8-hour Protein-Complementation Assay for Peroxisome Proliferator-activated Receptor Gamma / SRC-1 Co-activator (AID 2283387).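 Also: nuclear to cytoplasmic split Venus YFP fluorescence ratio reporting PPARg SRC-1 interaction.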 An outline of the steps: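 HEK293T transiently transfected with PPARg and SRC-1 fused to Venus YFP fragments, compounds 8 h at 37C. Fixed, Draq5-stained cells imaged; nuclear/cytoplasmic 488 nm fluorescence ratio over at least 350 cells per image; gain fitted versus DMSO.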

The target is the same in experiment [4]. Description: OT_PPARg_PPARgSRC1_1440: Odyssey Thera (OT) 24-hour Protein-Complementation Assay for Peroxisome Proliferator-activated Receptor Gamma/ SRC-1 Co-activator (AID 2283388). An outline of the steps: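 Readout: nuclear-to-cytoplasmic 488 nm fluorescence ratio, ≥350 cells per image, 8 images per well, after 24 h compound exposure of HEK293T expressing PPARg/SRC-1 split-YFP fusions. Activity fitted in positive direction against DMSO.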

The nature of experiment [5]: CEETOX_H295R_11DCORT: CeeTox H295R High-throughput Steroidogenesis Assay for 11-Deoxycortisol (11DCORT) (AID 2283432; active = hit-call score of the fitted dose curve at least 0.9, where 1 is the maximum; inactive = score below 0.9;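 as to AC50: human adrenal H295R cells prestimulated with 10 µM forskolin for 48 h; 11-deoxycortisol secreted into the medium measured by LC-MS/MS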). Conditions: actives raise or lower the signal. An outline of the steps:
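H295R cells prestimulated 48 h with 10 uM forskolin, then exposed 48 h to chemical in 0.1% DMSO. 11-Deoxycortisol in medium quantified by HPLC-MS/MS after MTBE extraction; bidirectional fit versus DMSO. MTT viability read in same wells.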

Experiment [6] is described as follows: CEETOX_H295R_OHPREG: CeeTox H295R High-throughput Steroidogenesis Assay for OH-Pregnenolone (OHPREG) (AID 2283434; active = hit-call score of the fitted dose curve at least 0.9, where 1 is the maximum; inactive = score below 0.9). Conditions: actives raise or lower the signal. An outline of the steps:
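Hormone levels in spent medium were measured by tandem mass spectrometry following liquid-liquid extraction. Cells (H295R) had been forskolin-stimulated (10 uM, 48 h) before a 48 h chemical exposure at 0.1% DMSO, with activity fitted in both directions against DMSO.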

Experiment [7] can be described thus: CEETOX_H295R_OHPROG: CeeTox H295R High-throughput Steroidogenesis Assay for OH-Progesterone (OHPROG) (AID 2283435; active = hit-call score of the fitted dose curve at least 0.9, where 1 is the maximum; inactive = score below 0.9;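 as to AC50: human adrenal H295R cells primed 48 h with 10 µM forskolin; 17alpha-hydroxyprogesterone secreted into medium measured by HPLC-MS/MS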). The following applies: actives raise or lower the signal. An outline of the steps:
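Secreted 17alpha-hydroxyprogesterone is read by tandem MS from media of forskolin-primed H295R cells dosed with chemical for 48 h. Activity is fitted in both directions against DMSO baseline; cytotoxic concentrations are re-tested diluted.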

A short description of experiment [8]: CEETOX_H295R_CORTIC: CeeTox H295R High-throughput Steroidogenesis Assay for Corticosterone (CORTIC) (AID 2283437; active = hit-call score of the fitted dose curve at least 0.9, where 1 is the maximum; inactive = score below 0.9;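 also: corticosterone secreted into medium quantified by mass spectrometry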;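 as to AC50: human H295R adrenal cells prestimulated with forskolin before chemical exposure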). The following applies: actives raise or lower the signal. An outline of the steps:
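Corticosterone secreted into medium is measured by reverse-phase HPLC with tandem MS following liquid-liquid extraction. Cells are forskolin-stimulated (10 uM, 48 h) before 48 h test exposure; activity fitted in both directions against DMSO.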

Experiment [9] is described as follows: CEETOX_H295R_CORTISOL: CeeTox H295R High-throughput Steroidogenesis Assay for Cortisol (AID 2283438; active = hit-call score of the fitted dose curve at least 0.9, where 1 is the maximum; inactive = score below 0.9;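 also: cortisol secreted into medium quantified by LC-MS/MS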). Conditions: actives raise or lower the signal. An outline of the steps:
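Human adrenocortical H295R cells (passage ≤10) received test chemicals for 48 h after forskolin priming. Secreted cortisol was measured by LC-MS/MS.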

The nature of experiment [10]: CEETOX_H295R_DOC: CeeTox H295R High-throughput Steroidogenesis Assay for DOC (AID 2283439; active = hit-call score of the fitted dose curve at least 0.9, where 1 is the maximum; inactive = score below 0.9). Conditions: actives raise or lower the signal. An outline of the steps: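 Secreted DOC was quantified from H295R media by HPLC-MS/MS after 48 h chemical exposure following 48 h forskolin (10 uM) prestimulation. Values were fitted in both directions relative to DMSO, the negative control and baseline.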

Experiment [11] is described as follows: CEETOX_H295R_PROG: CeeTox H295R High-throughput Steroidogenesis Assay for Progesterone (PROG) (AID 2283442; active = hit-call score of the fitted dose curve at least 0.9, where 1 is the maximum; inactive = score below 0.9;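 as to AC50: human H295R adrenal cells primed with 10 µM forskolin before dosing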). Conditions: actives raise or lower the signal. An outline of the steps:
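Progesterone read-out: HPLC-MS/MS on MTBE extracts of conditioned medium after 48 h chemical exposure of forskolin-primed (10 uM, 48 h) H295R cells. Gain or loss of signal was fitted relative to DMSO baseline.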

Read-out in experiment [12]: Tumor necrosis factor receptor superfamily member 6 (Homo sapiens) (UniProt P25445)
In words: LTEA_HepaRG_FAS: Life Technologies and Expression Analysis (LTEA) Assay for Fas cell surface death receptor (FAS) using HepaRG (AID 2283447; active = hit-call score of the fitted dose curve at least 0.9, where 1 is the maximum; inactive = score below 0.9). Conditions: mRNA level, 48 h; actives raise or lower the signal. An outline of the steps:
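FAS transcript level was measured by TaqMan qRT-PCR against three housekeeping genes after 48 h chemical exposure. Cells were HepaRG, 0.5% DMSO vehicle, with a top concentration of 100 uM and half-log dilutions over eight points, in duplicate.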

Read-out in experiment [13]: Fatty acid synthase (Homo sapiens) (UniProt P49327)
Description: LTEA_HepaRG_FASN: Life Technologies and Expression Analysis (LTEA) Assay for Fatty Acid Synthase (FASN) using HepaRG (AID 2283448; active = hit-call score of the fitted dose curve at least 0.9, where 1 is the maximum; inactive = score below 0.9). Conditions: mRNA level, 48 h; actives raise or lower the signal. An outline of the steps: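 Transcript-level assay: HepaRG liver cells are treated for 48 h across an eight-point range topping at 100 uM, and FASN mRNA, normalized to three housekeeping genes, is compared with DMSO controls in both directions.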

Read-out in experiment [14]: Cyclin D2 (CCND2), CCND2 (gene 894)
Description: LTEA_HepaRG_CCND2: Life Technologies and Expression Analysis (LTEA) Assay for Cyclin D2 (CCND2) using HepaRG (AID 2283449; active = hit-call score of the fitted dose curve at least 0.9, where 1 is the maximum; inactive = score below 0.9). The following applies: mRNA level, 48 h; actives raise or lower the signal. An outline of the steps: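 Read-out is CCND2 mRNA level measured by qRT-PCR in human HepaRG liver cells and normalised to three housekeeping genes. Chemicals were applied for 48 h at up to 100 uM, with gain or loss fitted relative to 0.5% DMSO.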

Read-out in experiment [15]: Cyclin Dependent Kinase Inhibitor 1A (CDKN1A), CDKN1A (gene 1026)
In words: LTEA_HepaRG_CDKN1A: Life Technologies and Expression Analysis (LTEA) Assay for Cyclin Dependent Kinase Inhibitor 1A (CDKN1A) using HepaRG (AID 2283450; active = hit-call score of the fitted dose curve at least 0.9, where 1 is the maximum; inactive = score below 0.9). Conditions: mRNA level, 48 h; actives raise or lower the signal. An outline of the steps:
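HepaRG, 48 h dosing, 8-pt half-log series from 100 uM top, 0.5% DMSO vehicle, duplicates. Readout: TaqMan qRT-PCR of CDKN1A transcript, housekeeping-normalized (ACTB, GAPDH, POLR2A). Up/down curve fit relative to DMSO.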

Experiment [16] has as its target Bile acid receptor (Homo sapiens) (UniProt Q96RI1). Description: OT_FXR_FXRSRC1_0480: Odyssey Thera (OT) 8-hour HEK293T Protein-Complementation Assay for Farnesoid X receptor/SRC-1 Co-activator (AID 2283383). An outline of the steps: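 Co-activator recruitment to FXR was measured in living HEK293T cells, where interaction of the two fused partners restored an active fluorescent reporter. Signal gain after 8 h treatment was referenced to DMSO.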

The target is the same in experiment [17]. In words: OT_FXR_FXRSRC1_1440: Odyssey Thera (OT) 24-hour HEK293T Protein-Complementation Assay for Farnesoid X receptor/SRC-1 Co-activator (AID 2283384). An outline of the steps:
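Cell-based binding reporter: interaction of FXR with SRC-1 brings reporter fragments together, giving a fluorescence signal read 24 h after dosing of HEK293T cells.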

Experiment [18] in a line: CEETOX_H295R_ESTRADIOL: CeeTox H295R High-throughput Steroidogenesis Assay for Estradiol (AID 2283440; active = hit-call score of the fitted dose curve at least 0.9, where 1 is the maximum; inactive = score below 0.9;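 also: estradiol secreted into medium quantified by LC-MS/MS after dansyl derivatisation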). The following applies: actives raise or lower the signal. An outline of the steps:
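H295R, 48 h forskolin (10 uM) prestim → 48 h compound, 0.1% DMSO final. Estradiol in medium: MTBE extraction, dansyl chloride derivatization, LC-MS/MS. Fit bidirectional vs DMSO baseline; MTT viability in same wells.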

Experiment [19] is described as follows: CEETOX_H295R_ESTRONE: CeeTox H295R High-throughput Steroidogenesis Assay for Estrone (AID 2283441; active = hit-call score of the fitted dose curve at least 0.9, where 1 is the maximum; inactive = score below 0.9;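 also: estrone secreted into medium measured by LC-MS/MS after dansyl derivatization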). The following applies: actives raise or lower the signal. An outline of the steps:
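H295R cells; 48 h forskolin (10 uM) prestimulation; 48 h compound exposure, 0.1% DMSO final. Medium estrone: MTBE extraction, dansyl derivatization, HPLC-MS/MS. Bidirectional fit vs DMSO.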

Several values for one entry are separate records, joined by “and”; a condition that tells them apart may be missing. Equal entries are not always repeated. Inconclusive results are not listed. Where a structure was tested more than once in an assay, its records may differ in their call. Activity calls are given as the source filed them. The calls were made as follows, unless noted: active = hit-call score of the fitted dose curve at least 0.9, where 1 is the maximum; inconclusive = response in the unintended direction; inactive = score below 0.9.

Chain of Bile acid receptor (Homo sapiens) (Q96RI1 whole entry, looked up, the tested form may be a part): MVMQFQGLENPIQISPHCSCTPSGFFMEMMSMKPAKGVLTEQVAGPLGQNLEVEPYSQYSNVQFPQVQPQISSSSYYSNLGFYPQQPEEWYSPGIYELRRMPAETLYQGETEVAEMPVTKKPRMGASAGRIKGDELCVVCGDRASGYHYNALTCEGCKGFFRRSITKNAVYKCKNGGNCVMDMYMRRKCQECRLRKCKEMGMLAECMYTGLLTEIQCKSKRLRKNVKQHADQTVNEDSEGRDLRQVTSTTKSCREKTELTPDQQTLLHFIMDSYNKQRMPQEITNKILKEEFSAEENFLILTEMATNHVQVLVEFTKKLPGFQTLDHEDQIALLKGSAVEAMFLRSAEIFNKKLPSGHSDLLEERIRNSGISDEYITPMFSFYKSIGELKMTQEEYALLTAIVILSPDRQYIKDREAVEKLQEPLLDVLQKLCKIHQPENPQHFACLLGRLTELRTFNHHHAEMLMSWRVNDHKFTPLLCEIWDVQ
Chain of Retinoic acid receptor RXR-alpha (Homo sapiens) (P19793 whole entry, looked up, the tested form may be a part): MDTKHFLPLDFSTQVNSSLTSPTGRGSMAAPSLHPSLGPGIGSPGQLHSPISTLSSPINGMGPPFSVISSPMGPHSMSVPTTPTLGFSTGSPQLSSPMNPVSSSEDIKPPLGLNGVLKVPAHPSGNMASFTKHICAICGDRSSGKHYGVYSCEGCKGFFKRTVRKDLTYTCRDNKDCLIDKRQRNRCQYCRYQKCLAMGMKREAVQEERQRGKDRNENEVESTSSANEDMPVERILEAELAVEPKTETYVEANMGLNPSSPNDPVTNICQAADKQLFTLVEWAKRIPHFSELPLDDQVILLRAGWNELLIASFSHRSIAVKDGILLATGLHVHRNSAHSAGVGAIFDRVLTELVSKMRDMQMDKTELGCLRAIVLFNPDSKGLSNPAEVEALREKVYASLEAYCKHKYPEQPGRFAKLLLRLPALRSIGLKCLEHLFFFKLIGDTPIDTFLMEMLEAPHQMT
Chain of Peroxisome proliferator-activated receptor gamma (Homo sapiens) (P37231 whole entry, looked up, the tested form may be a part): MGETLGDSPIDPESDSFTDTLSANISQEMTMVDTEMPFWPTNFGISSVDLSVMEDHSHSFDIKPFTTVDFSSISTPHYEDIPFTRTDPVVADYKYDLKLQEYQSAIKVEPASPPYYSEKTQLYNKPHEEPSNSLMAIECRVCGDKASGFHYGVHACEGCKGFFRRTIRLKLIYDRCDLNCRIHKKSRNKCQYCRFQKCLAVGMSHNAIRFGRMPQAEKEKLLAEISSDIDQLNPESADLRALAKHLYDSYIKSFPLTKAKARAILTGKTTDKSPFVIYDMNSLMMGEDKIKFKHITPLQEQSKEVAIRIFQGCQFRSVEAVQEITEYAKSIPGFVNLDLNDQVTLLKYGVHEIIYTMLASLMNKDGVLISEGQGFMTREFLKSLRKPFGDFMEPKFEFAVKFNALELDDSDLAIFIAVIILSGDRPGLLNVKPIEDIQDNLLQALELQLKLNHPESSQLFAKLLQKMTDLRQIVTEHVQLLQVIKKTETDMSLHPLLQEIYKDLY
Chain of Fatty acid synthase (Homo sapiens) (P49327 whole entry, looked up): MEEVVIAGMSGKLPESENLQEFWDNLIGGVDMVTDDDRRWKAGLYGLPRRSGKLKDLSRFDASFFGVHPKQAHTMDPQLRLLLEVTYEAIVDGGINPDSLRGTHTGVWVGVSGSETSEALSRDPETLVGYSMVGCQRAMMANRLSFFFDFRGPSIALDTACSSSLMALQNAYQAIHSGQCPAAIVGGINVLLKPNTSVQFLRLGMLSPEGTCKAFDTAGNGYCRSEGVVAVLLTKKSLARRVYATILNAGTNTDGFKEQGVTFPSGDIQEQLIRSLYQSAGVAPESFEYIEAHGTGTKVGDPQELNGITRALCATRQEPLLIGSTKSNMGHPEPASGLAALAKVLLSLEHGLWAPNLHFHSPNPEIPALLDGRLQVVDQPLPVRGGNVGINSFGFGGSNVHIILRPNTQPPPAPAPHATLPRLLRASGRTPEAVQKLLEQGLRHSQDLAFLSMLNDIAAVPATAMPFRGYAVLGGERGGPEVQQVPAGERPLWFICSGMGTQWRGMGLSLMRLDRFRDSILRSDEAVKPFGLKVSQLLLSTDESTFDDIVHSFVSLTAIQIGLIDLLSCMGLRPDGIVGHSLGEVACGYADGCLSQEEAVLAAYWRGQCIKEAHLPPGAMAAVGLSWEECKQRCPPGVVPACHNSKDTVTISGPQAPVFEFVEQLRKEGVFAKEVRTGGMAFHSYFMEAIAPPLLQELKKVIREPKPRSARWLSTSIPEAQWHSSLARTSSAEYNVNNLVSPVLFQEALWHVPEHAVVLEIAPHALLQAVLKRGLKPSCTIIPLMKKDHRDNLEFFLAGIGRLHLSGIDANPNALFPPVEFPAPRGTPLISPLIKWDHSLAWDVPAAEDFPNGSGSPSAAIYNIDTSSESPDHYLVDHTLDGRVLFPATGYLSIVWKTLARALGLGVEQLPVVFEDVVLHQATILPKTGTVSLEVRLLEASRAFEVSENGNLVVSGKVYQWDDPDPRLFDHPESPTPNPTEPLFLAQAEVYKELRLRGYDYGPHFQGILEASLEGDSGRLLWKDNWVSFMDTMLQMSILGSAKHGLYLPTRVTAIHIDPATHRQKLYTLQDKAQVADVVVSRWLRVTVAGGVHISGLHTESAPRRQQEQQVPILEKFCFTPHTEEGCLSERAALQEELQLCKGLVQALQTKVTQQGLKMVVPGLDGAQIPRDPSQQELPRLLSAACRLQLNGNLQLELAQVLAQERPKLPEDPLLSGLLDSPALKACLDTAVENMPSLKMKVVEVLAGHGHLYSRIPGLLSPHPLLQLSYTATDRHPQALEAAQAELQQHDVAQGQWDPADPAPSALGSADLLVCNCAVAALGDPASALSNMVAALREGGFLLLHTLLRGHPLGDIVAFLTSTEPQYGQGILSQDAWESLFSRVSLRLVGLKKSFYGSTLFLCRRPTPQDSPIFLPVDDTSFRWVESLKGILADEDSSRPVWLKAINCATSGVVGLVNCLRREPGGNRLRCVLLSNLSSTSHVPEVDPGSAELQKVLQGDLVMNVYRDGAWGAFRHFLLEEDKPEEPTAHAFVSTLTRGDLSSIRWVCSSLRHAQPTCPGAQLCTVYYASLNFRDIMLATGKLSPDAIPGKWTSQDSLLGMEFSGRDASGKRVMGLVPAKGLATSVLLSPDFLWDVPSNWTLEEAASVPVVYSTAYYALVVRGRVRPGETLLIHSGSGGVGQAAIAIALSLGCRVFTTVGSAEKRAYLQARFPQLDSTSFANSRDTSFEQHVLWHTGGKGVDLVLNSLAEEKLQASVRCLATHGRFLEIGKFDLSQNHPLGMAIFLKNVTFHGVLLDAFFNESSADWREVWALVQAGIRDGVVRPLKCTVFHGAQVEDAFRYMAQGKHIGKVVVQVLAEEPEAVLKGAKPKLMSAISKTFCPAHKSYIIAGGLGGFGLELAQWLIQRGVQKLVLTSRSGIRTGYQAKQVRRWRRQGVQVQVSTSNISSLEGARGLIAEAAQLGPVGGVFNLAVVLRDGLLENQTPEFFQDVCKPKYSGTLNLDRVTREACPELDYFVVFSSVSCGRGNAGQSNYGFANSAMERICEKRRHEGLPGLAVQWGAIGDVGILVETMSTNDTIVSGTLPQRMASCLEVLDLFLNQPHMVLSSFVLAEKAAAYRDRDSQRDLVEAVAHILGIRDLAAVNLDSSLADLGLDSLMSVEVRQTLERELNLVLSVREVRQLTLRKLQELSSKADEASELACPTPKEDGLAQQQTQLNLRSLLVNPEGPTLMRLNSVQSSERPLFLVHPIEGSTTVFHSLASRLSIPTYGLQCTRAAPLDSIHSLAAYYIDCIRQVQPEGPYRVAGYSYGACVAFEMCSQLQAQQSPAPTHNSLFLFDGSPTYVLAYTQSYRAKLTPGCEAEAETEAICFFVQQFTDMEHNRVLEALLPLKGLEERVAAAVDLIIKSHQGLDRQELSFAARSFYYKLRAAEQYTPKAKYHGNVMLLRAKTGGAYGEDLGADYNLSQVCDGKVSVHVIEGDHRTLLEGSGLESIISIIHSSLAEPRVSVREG

On to `O=C(O)C1=NN(c2ccc(S(=O)(=O)O)cc2)C(=O)C1`, for which the compound was called inactive in experiment [1], in [2], in [3] and in [4].
The term AC50 denotes the midpoint of the concentration-response curve, whichever way the signal moves. For the compound `CC1=CCC(=C(C)C)CC1`, the compound was classed as inactive in experiment [1]. Besides, in experiment [2], the AC50 is 77.4 µM (active).
Turning to `C#C[C@]1(O)CC[C@H]2[C@@H]3CCc4cc(O)ccc4[C@H]3CC[C@@]21C`, the half-maximal activity concentration (AC50) in experiment [1] is 35.3 µM (active); in experiment [2], 18.2 µM (active); in experiment [5] it was 0.364 µM (active); in experiment [6], 0.369 µM (active); in experiment [8], 0.142 µM (active); in [11], 0.372 µM (active). The compound was classed as inactive in experiment [1], in experiment [2], in experiment [3], in experiment [4], in experiment [7] and in [9]. Moreover, the result in [10], in experiment [12], in experiment [13], in [14] and in experiment [15] was inactive.
In the case of `O=C(c1ccc(OCCN2CCCCC2)cc1)c1c(-c2ccc(O)cc2)sc2cc(O)ccc12`, the half-maximal activity concentration (AC50) in experiment [1] is 11.9 µM (active); in [2], 11.9 µM (active) and 11.8 µM (active); in [6], 0.35 µM (active). The outcome in [1], in [2], in experiment [3], in experiment [4], in experiment [5] and in [7] was inactive. Further, the result in [8], in experiment [9], in [10], in experiment [11], in experiment [12] and in experiment [13] was inactive. Further, the result in experiment [14] and in experiment [15] was inactive.
As for `C1=COCCC1`, the result in experiment [16], in experiment [1], in [3] and in experiment [4] was inactive.
With `COc1cc(OC)c2ccc(=O)oc2c1`, the compound was called inactive in experiment [1], in experiment [2], in [3] and in experiment [4].
As for `CCCCC/C=C\C=C\C(=O)OCC`, the AC50 in [17] is 81 µM (active). Besides, the compound was called inactive in experiment [1], in [3] and in experiment [4].
`CCC(=O)OC(C)(C)C1CC=C(C)CC1` (stereo unspecified): the half-maximal activity concentration (AC50) in experiment [16] is 83.9 µM (active). The compound was called inactive in [17], in experiment [2], in experiment [3] and in experiment [4].
As for `CCC(C)(C)C1CCC(OC)CC1` (stereo unspecified), the result in experiment [16], in experiment [17], in experiment [1], in experiment [2], in [3] and in [4] was inactive.
For `CC(=O)c1ccc2ccccc2c1`, the result in [16], in experiment [17], in experiment [2], in experiment [3], in experiment [4] and in [5] was inactive. For the same compound, the compound was classed as inactive in experiment [6], in [8], in experiment [9], in experiment [10], in experiment [18] and in experiment [19]. The result in [11] was inactive. In addition, in [7], the half-maximal activity concentration (AC50) was 50 µM (active).
For `CC(=O)CC(=O)N(C)C`, the compound was classed as inactive in experiment [17] and in experiment [2].
For the compound `O=S(=O)(O)c1cc(S(=O)(=O)O)c2c(N=Nc3ccccc3)c(O)ccc2c1`, the outcome in experiment [16] was inactive.
For the compound `NC(=O)c1cccnc1`, the compound was called inactive in experiment [16], in experiment [17], in [1], in experiment [3] and in [4]. Moreover, the AC50 in experiment [2] was 82.4 µM (active).
As for `CCCCCCCCOS(=O)(=O)O`, the result in experiment [16], in [17], in experiment [3] and in [4] was inactive.
For `CC(=O)C1C(=O)C=C(C)OC1=O` (stereo unspecified), the result in experiment [16], in [17], in experiment [1], in experiment [2], in experiment [3] and in experiment [4] was inactive.
For the compound `CCC(C)C1CCCCC1=O` (stereo unspecified), the compound was called inactive in experiment [1], in [2], in experiment [3] and in experiment [4].
Regarding `CC(=O)C1=C(C)[C@@H]2C[C@@]3(C1)[C@H](C)CC[C@H]3C2(C)C`, the half-maximal activity concentration (AC50) in experiment [16] is 37.2 µM (active); in experiment [1], 72.4 µM (active); in experiment [2], 90 µM (active). The compound was called inactive in experiment [17], in [3], in experiment [4], in experiment [6], in experiment [7] and in experiment [18]. Moreover, the call in experiment [19] and in experiment [11] was inactive.
